In PubChem BioAssay (NCI):
Compounds without any hit were thinned out: in the full panel of roughly 79,000, 15% have a hit. The source made the active and inactive calls. No stated cut-off is given here; in the data, active means growth inhibition above about 70%; inactive means the rest.

Assays:
[1] = NCI Yeast Anticancer Drug Screen. Data for the rad50 strain (AID 155);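 further: 0% = growth of vehicle-only cultures of the same strain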; conditions: S. cerevisiae rad50 strain growth inhibition; at 50.0 µM; stronger effect = higher value
Summary of the method: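 Cells are treated with compound, grown, and their growth is then scored against vehicle-only cultures of the same repair-deficient yeast strain.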

[2] = NCI Yeast Anticancer Drug Screen. Data for the mec2-1 strain (AID 157); conditions: S. cerevisiae mec2-1 strain, at 50.0 µM, stronger effect = higher value
Summary of the method: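 Mutant yeast (mec2-1) grown with compound; growth inhibition relative to vehicle control reported.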

[3] = NCI Yeast Anticancer Drug Screen. Data for the sgs1 mgt1 strain (AID 161);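 further: 0% = growth of cultures given vehicle only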; conditions: S. cerevisiae sgs1 mgt1 strain, at 50.0 µM, stronger effect = higher value
Summary of the method: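 This yeast growth screen uses a strain with defined DNA-repair lesions; compound-treated growth is compared with vehicle-treated growth.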

[4] = NCI Yeast Anticancer Drug Screen. Data for the cln2 rad14 strain (AID 165);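 further: 0% = growth equal to vehicle treated cultures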; conditions: S. cerevisiae cln2 rad14 strain, at 50.0 µM, stronger effect = higher value
Summary of the method: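 Readout is yeast growth inhibition versus vehicle-treated controls, using a strain with cln2 and rad14 alterations exposed to compound.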

[5] = NCI Yeast Anticancer Drug Screen. Data for the bub3 strain (AID 167); conditions: S. cerevisiae bub3 mutant strain, at 50.0 µM, stronger effect = higher value
Summary of the method: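 Part of a panel of yeast mutants defective in DNA damage repair or cell cycle regulation. Each strain is grown with compound, and inhibition is calculated relative to solvent-treated cultures.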

[6] = NCI Yeast Anticancer Drug Screen. Data for the mlh1 rad18 strain (AID 175); conditions: S. cerevisiae mlh1 rad18 strain growth inhibition; at 50.0 µM; stronger effect = higher value
Summary of the method: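 Genetically defined yeast (DNA repair-deficient) exposed to compounds; growth inhibition determined relative to vehicle.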

Measured: growth inhibition

COC(=O)[C@H]1C=C[C@@H](C)n2c(=O)c3ccccc3c(=O)n21
inactive: [1] -9% | [2] 15.4% | [3] -1.4% | [4] -9.75% | [5] -19.1% | [6] -6.8%

CN(C)NC(=O)Oc1ccc(Cl)cc1
inactive: [1] -0.25% | [2] -0.35% | [3] -11.4% | [4] -4.55% | [5] -33.3% | [6] 2.75%

c1ccc(CC2=NCCc3ccccc32)cc1
inactive: [1] -16.4% | [2] -28.3% | [3] -3.3% | [4] 1.15% | [5] -2.6% | [6] -8.7%

COCc1onc(-c2ccc(OC)cc2)c1-c1ccc(OC)cc1
inactive: [1] 8.25% | [2] 20.4% | [3] 3.6% | [4] 30.9% | [5] 49.4% | [6] 31.4%

O=C(CN1C(=O)c2ccccc2C1=O)NCC(=O)N(C(=O)NC1CCCCC1)C1CCCCC1
inactive: [1] 23.1% | [2] 2.3% | [3] 27.9% | [4] 11.8% | [5] -3.35% | [6] 5%

C=CC(O)CCCCCC (stereo not drawn)
inactive: [1] -4.9% | [2] -27.8% | [3] -22.4% | [4] -5.1% | [5] -10.2% | [6] -20.7%

O=C(/C=C/c1cccs1)c1ccc(Cl)cc1
inactive: [1] -26.6% | [2] -41.3% | [3] -9.45% | [4] -2.8% | [5] 2.2% | [6] -4.35%

O=C(Cn1c(-c2ccccc2)cc2ccccc21)N1CCOCC1
inactive: [1] -0.45% | [2] -32.9% | [3] -39% | [4] -18.1% | [5] 1.65% | [6] -28.1%

CCCCCCCCC1C(CCCCCCCC(=O)N(CC)CCCOCC)C2(Cl)C(Cl)=C(Cl)C1(Cl)C2(Cl)Cl (stereo not drawn)
inactive: [1] 3.45% | [2] 4.65% | [3] 13.9% | [4] -10.6% | [5] -6.35% | [6] 16.4%

CC(=O)C(C)(O)C(OP(=O)(O)O)c1ccccc1 (stereo not drawn)
inactive: [1] 0.65% | [2] -10.5% | [3] 4.6% | [4] -37.4% | [5] -11.1% | [6] 3.55%

O=C(Cc1cc[n+]([O-])cc1)C(=O)Nc1cc(Cl)c(Cl)cc1Cl
inactive: [1] -27.4% | [2] -11.9% | [3] -21.5% | [4] -17.1% | [5] -17.8% | [6] -20.1%

Cn1cnc([N+](=O)[O-])c1Sc1nccn1-c1ccccc1
inactive: [1] -10.8% | [2] -7.1% | [3] -7.8% | [4] 22.2% | [5] 0.75% | [6] -2.85%

CC(=O)Nc1ccc(OCCCc2ccccc2)c([N+](=O)[O-])c1
inactive: [1] -7.2% | [2] 43.6% | [3] 23.5% | [4] -20.7% | [5] 20.4% | [6] -2.65%

COC(=O)c1nc(N)[nH]c(=O)c1CCCCCc1c(C(=O)OC)nc(N)[nH]c1=O
inactive: [1] -4.8% | [2] -0.15% | [3] -9.2% | [4] 6.5% | [5] -0.3% | [6] -17.6%

c1ccc2c(C3CO3)c3ccc4ccccc4c3cc2c1 (stereo not drawn)
active: [1] 99% | [2] 99.5% | [3] 99.5% | [4] 98.8% | [5] 99.2% | [6] 99.2%

CC(=O)OCC1(C)CCC(C)CO1 (stereo not drawn)
inactive: [1] -21.4% | [2] -4.45% | [3] 7.8% | [4] 15.2% | [5] 1.1% | [6] 7%

C1COC2OCCOC2O1 (stereo not drawn)
inactive: [1] 5.2% | [2] -2.05% | [3] 4.6% | [4] -2.55% | [5] 1.4% | [6] 0.7%

CC(C)(C)C(=O)CN
inactive: [1] -19.4% | [2] -10.1% | [3] -9.55% | [4] -71% | [5] 11% | [6] -2.65%

CCOC1(OCC)C(=O)N(c2ccc(Cl)c(Cl)c2)C(=O)N1c1ccc(Cl)c(Cl)c1
inactive: [1] 39.2% | [2] 1.4% | [3] -5.6% | [4] 7.5% | [5] -3.65% | [6] -0.45%

N#CC1=C(N2CCCC2)NC(=O)CC1=O
inactive: [1] 0% | [2] -4.4% | [3] -0.6% | [4] 35.6% | [5] 7.2% | [6] 1.4%

c1ccc2c3nnc(c2c1)SCCCSc1nnc(c2ccccc12)SCCCS3
inactive: [1] -9.3% | [2] -13.3% | [3] -2.5% | [4] 1.6% | [5] 1.8% | [6] -0.95%

NC(=O)c1ncn(C2CCC(CP(=O)(O)O)C2)c1N (stereo not drawn)
inactive: [1] -7.45% | [2] -14.1% | [3] -9.55% | [4] -28.4% | [5] -7% | [6] 5.8%

CC(=O)Oc1ccccc1[C@H]1CC(=O)C[C@H](c2ccccc2OC(C)=O)C12C(=O)c1ccccc1C2=O
inactive: [1] -12.8% | [2] -18.4% | [3] -7.55% | [4] 30.1% | [5] -17.4% | [6] 9.3%

Cc1ccc2nc(CC(=O)c3ccc4ccccc4c3)c(=O)[nH]c2c1
inactive: [1] 6.4% | [2] 9.65% | [3] 9.2% | [4] 13.3% | [5] 3.15% | [6] 22.1%

CN(C)CCC(=O)c1cccc(O)c1
inactive: [1] -27.9% | [2] -19% | [3] -6.4% | [4] -37.6% | [5] -9.45% | [6] -10.2%

O=C(N/N=C/c1ccccc1Cl)c1ccccc1
inactive: [1] -19.4% | [2] -1.25% | [3] -5.3% | [4] -7.55% | [5] -4.05% | [6] -9.6%

COc1ccc(OC)c(C2=CCCCCC2)c1
inactive: [1] 7.6% | [2] -6.15% | [3] 3.1% | [4] -22.1% | [5] -7.85% | [6] 13.5%

COc1cc(=O)[nH]c(-c2ccccc2)c1OC
inactive: [1] -3.55% | [2] 3.95% | [3] 9% | [4] -5.05% | [5] 7.7% | [6] 0.05%

C1=NN=C2C=C3CCc4ccccc4C3CC12 (stereo not drawn)
inactive: [1] 7.45% | [2] 7.25% | [3] -1.2% | [4] -16.9% | [5] -15.9% | [6] 18.6%

CCOC(=O)CCCCCC(C(=O)OCC)c1nc2ccccc2[nH]c1=O (stereo not drawn)
inactive: [1] -14.4% | [2] 0.4% | [3] 10.9% | [4] -5.1% | [5] 11.1% | [6] 8.55%

CC(=O)OCC1OC(OC(C)=O)C(NS(=O)(=O)c2ccc(C)cc2)C(OC(C)=O)C1OC(C)=O (stereo not drawn)
inactive: [1] 18.3% | [2] 4.25% | [3] 18.1% | [4] 17.8% | [5] -3.65% | [6] -4.65%

CCN(CC)c1ccc2cc(-c3nc4ccccc4[nH]3)c(=O)oc2c1
inactive: [1] 2% | [2] -5.3% | [3] 12.5% | [4] 3.15% | [5] 11.1% | [6] 2.55%

Cc1ccc(S(=O)(=O)OC[C@H]2CC=CC[C@@H]2COS(=O)(=O)c2ccc(C)cc2)cc1
inactive: [1] -18.6% | [2] 31.6% | [3] 0.6% | [4] -29.6% | [5] 3.2% | [6] -6.1%

c1ccc(N2CCN(c3ccccn3)CC2)nc1
inactive: [1] -2.65% | [2] -13.6% | [3] 2.5% | [4] -21.5% | [5] -13.7% | [6] -5.1%

Nc1nc(N)nc(-c2ccccc2NS(=O)(=O)c2ccc([N+](=O)[O-])cc2)n1
inactive: [1] 1.6% | [2] 21.8% | [3] 6.2% | [4] 3.45% | [5] 11.2% | [6] 38.4%

O=C1NC2(CCCC2)C(=O)NC12CCCC2
inactive: [1] -21.1% | [2] -22.1% | [3] -1.45% | [4] -13.2% | [5] -26.2% | [6] 1.35%

Cc1ccc(C2OC(=O)C(=O)C2=O)cc1 (stereo not drawn)
inactive: [1] -35.9% | [2] -21.4% | [3] -23.2% | [4] -21.6% | [5] -32% | [6] -3.35%

c1ccc2c(c1)[nH]c1ccccc12
inactive: [1] -30.9% | [2] -15.9% | [3] 1.65% | [4] -3.05% | [5] -5.5% | [6] 7.05%
